# High-throughput results: PubChem BioAssay, Sanford-Burnham Center for Chemical Genomics
# tim23-1 inh – inhibits growth of tim23-1 mutant yeast; inhibition, % at 20 µM; AID 463212; hit rate 1.3% among 330,000; S. cerevisiae tim23-1 growth, BacTiter-Glo luminescence, 24 h;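 active = growth inhibition of the mutant yeast at or above 50%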;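 note: temperature-sensitive mutant grown at 25 °C; plate controls were DMSO-treated mutant yeast for no effect and medium wells lacking yeast for full effect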
# TIM10 inh – inhibits growth of TIM10 yeast strain; S. cerevisiae TIM10 strain growth, BacTiter-Glo luminescence, 24 h; inhibition, % at 10 µM; hit rate 1.4% among 330,000;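 active = inhibition of 40% or more at the single tested concentration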;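 note: wild-type TIM10 isogenic control strain grown at permissive 25 °C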
# NLRP3 yeast inh – inhibitors of NALP3 inflammasome in yeast; Yeast reconstituted NLRP3/ASC/caspase-1, beta-gal luminescence, 24 h; inhibition, % at 10 µM; hit rate 0.39% among 330,000; AID 2825;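 active = inhibition of 50% or more; inactive = inhibition below 50%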;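 note: plate controls were induced DMSO wells for no effect and uninduced yeast grown without galactose for full effect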
# NALP1 yeast inh – blocks the NALP1 inflammasome reconstituted in yeast; S. cerevisiae NALP1/ASC/caspase-1 growth, X-gal OD620, 72 h; inhibition, % at 10 µM; hit rate 0.61% among 280,000; in the data active = inhibition mostly above about 24%, no sharp cut-off; inactive = mostly below about 32%
# tim10-1 inh – tim10-1 yeast growth inhibition; inhibition, % at 20 µM; hit rate 2.2% among 330,000; S. cerevisiae tim10-1 ts strain growth, BacTiter-Glo, 24 h; AID 463190;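 active = inhibition of at least 40%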;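 note: mutant grown at 25 °C; 0% = DMSO wells with yeast and 100% = wells holding no yeast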
# tim10-1 confirm – tim10-1 yeast growth inhibition, confirmed; hit rate 56% among 7,400; AID 463213; S. cerevisiae tim10-1 ts strain growth, BacTiter-Glo, 24 h; shares compounds with tim10-1 inh; inhibition, % at 20 µM;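 active = inhibition of yeast growth at or above a set limit in either of two repeat tests at 20 µM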;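 note: tim10-1 mutant grown at permissive 25 °C to find synthetic lethal compounds; 0% = DMSO yeast wells and 100% = medium wells without yeast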
# Active calls of the source: *; i = inactive; nt = no result shown. Rows were chosen to be rich in hits. Some 4.1% of all compounds tested hit in one or more screens of this group.
SMILES,tim23-1 inh,TIM10 inh,NLRP3 yeast inh,NALP1 yeast inh,tim10-1 inh,tim10-1 confirm
COCCn1c(=NC(=O)c2cc(-c3cccs3)nc3ccccc23)sc2cc(S(N)(=O)=O)ccc21,24.3,14.5,1.8,25.2,40.0,29.9*
Nc1nc(-c2ccccc2)c(N=Nc2cccc3ccccc23)s1,29.1,2.8,37.3,17.9,14.7,nt
COc1ccc(Cl)cc1NC(=S)NCCSc1ccc(C)cc1,31.7,16.9,22.3,-17.3,48.9*,40.5*
Cc1ccc(OCCn2cnc3cc([N+](=O)[O-])ccc3c2=O)cc1,18.2,25.9,22.5,7.5,45.9*,22.1
CCOC(=O)NNc1ccccc1,4.1,-41.1,5.9,10.6,-31.6,nt
O=C(N(c1ccccn1)c1ccccn1)C12CC3CC(CC(C3)C1)C2,31.8,1.0,1.0,5.0,41.9*,28.2
C=CCn1c(-c2cc3cccc(OC)c3o2)n[nH]c1=S,41.6,15.6,18.4,-10.6,44.3*,18.7
S=C(Nc1ccccc1)N1N=CCC1c1ccccc1 (stereo unspecified),22.0,12.0,5.5,4.4,46.1*,25.5
N/C(=N\OC(=O)/C=C/c1ccccc1)c1ccc(Cl)cc1,11.1,15.0,1.2,13.0,8.4,nt
COc1ccc(C)cc1N(C(=O)c1ccc(C#N)cc1)C1=NC(C)(C)CS1,10.8,5.0,6.6,6.0,40.0,-2.5
Cc1nn2c(N3CCN(C(=O)c4ccco4)CC3)cc(C(C)(C)C)nc2c1-c1ccccc1,43.7,22.3,26.0,-0.1,49.5*,25.8
CN1CCN(c2ccccc2NC(=O)c2ccc(-c3ccccc3[N+](=O)[O-])o2)CC1,24.2,19.8,23.8,6.3,22.1,nt
CC(=O)Nn1cnc2c(c1=O)C1(CCCC1)Cc1ccccc1-2,20.0,36.7,6.2,nt,13.9,nt
COc1ccc(/C(N)=N/OC(=O)CCc2ccccc2)cc1OC,-1.1,17.6,13.7,18.5,9.2,nt
COc1cccc(CNC(=O)CCC2CCCN(C(=O)c3ccccc3N(C)C)C2)c1 (stereo unspecified),18.4,10.1,8.9,0.0,21.7,nt
O=C(c1ccco1)N1CCN(c2ncnc3scc(-c4ccc(F)cc4)c23)CC1,18.6,31.9,-1.5,4.8,49.3*,36.5*
CC(C)(Oc1ccc(Cl)cc1)C(=O)O/N=C(\N)c1ccncc1,3.3,5.1,31.0,5.0,47.2*,2.6
Cc1ccccc1NS(=O)(=O)c1cc(C(=O)NCCC2=CCCCC2)ccc1C,49.6,24.3,15.0,5.0,40.4*,25.4
O=C(c1cc2c(s1)CCCCC2)N1CCN(c2ncccn2)CC1,35.6,17.8,20.6,-1.0,45.0*,29.0
C/C(CC(=O)Nc1ccc(N(C)C)cc1)=N\NC(=O)c1ccc(C(C)(C)C)cc1,38.1,21.1,16.2,13.6,53.2*,33.3*
COc1ccc(C(CCNC(C)c2ccccc2)c2ccc(F)cc2)cc1 (stereo unspecified),44.6,18.7,28.5,43.1*,51.2*,36.2*
Cc1occc1C(=O)Nc1sc2c(c1C(N)=O)CCCCC2,27.7,38.7,3.4,15.2,48.5*,23.3
COC(=O)c1ccc(-n2nc(C(F)(F)F)c3c2-c2ccoc2CC3)cc1,29.6,19.5,1.1,9.5,41.0*,25.6
COCCN1Cc2cccc(C(=O)Nc3ccc4c(c3)OCCO4)c2C1=O,19.7,13.7,6.7,11.3,45.5*,18.2
O=C(NCc1ccccn1)C1(C(F)(F)F)C/C(=C\CCO)CCCO1 (stereo unspecified),7.9,5.7,15.8,nt,5.7,nt
SMILES,tim23-1 inh,TIM10 inh,NLRP3 yeast inh,NALP1 yeast inh,tim10-1 inh,tim10-1 confirm
Cc1cc2nc(-c3ccc4c(c3)CCC4)ccn2n1,18.8,-22.9,17.3,10.0,41.0*,19.9
O=C(CCS(=O)(=O)Cc1ccccc1F)N1CCc2ccccc2C1,25.1,9.2,0.9,3.7,15.5,nt
Cc1cccc(C)c1OCC(=O)Nc1cccc(S(=O)(=O)N2CCCC2)c1,39.3,28.5,-12.5,nt,38.7,nt
COc1ccc(C(=O)OCC(=O)N2CCN(C(=O)c3ccco3)CC2)cc1OC,1.1,2.5,-3.0,nt,-7.9,nt
Clc1ccc(C2=CC(c3ccco3)n3ncnc3N2)cc1 (stereo unspecified),23.5,29.3,17.1,3.6,42.6*,33.0*
CCOC(=O)C1(Cc2cccc(F)c2)CCN(C(=O)c2cnc(C)cn2)CC1,4.5,7.0,7.9,-2.7,3.6,nt
CC(=O)OCC(=O)[C@H]1CC[C@H]2[C@@H]3CCC4=CC(=O)CC[C@]4(C)[C@H]3CC[C@]12C,38.9,-5.8,49.6,33.9,12.8,nt
O=C1CC(SCc2nc3ccccc3[nH]2)C(=O)N1c1cccc(Cl)c1 (stereo unspecified),22.1,26.5,3.7,7.2,40.4*,35.2*
Cc1ccc(Cl)cc1NC(=O)c1ccccc1OCC(=O)Nc1ccc(Cl)cc1,9.9,29.7,-2.1,21.8,48.1*,25.2
O=C(COC(=O)c1cc(Cl)ccc1[N+](=O)[O-])Nc1cccc2ccccc12,32.3,38.1,12.4,27.1,46.6*,33.5*
CN(CC(=O)O/N=C(\N)c1ccccn1)S(=O)(=O)c1cc(Cl)ccc1Cl,34.2,22.0,18.8,-13.5,43.4*,41.5*
O=C(NCC1CCCO1)NC12CC3CC(CC(C3)C1)C2 (stereo unspecified),24.8,14.8,9.8,23.2,12.5,nt
CCCCn1c(=S)[nH]c2ccc(N3CCOCC3)cc2c1=O,-23.1,30.8,-17.1,-1.3,22.4,nt
CC1CCCN(C(=O)COC(=O)c2cc(Br)ccc2O)C1 (stereo unspecified),32.4,-1.2,22.1,nt,-13.9,nt
CCOc1ccc2nc(N(CCCN(C)C)C(=O)c3ccc4c(c3)CCCC4)sc2c1,22.6,7.4,28.2,30.1,23.1,nt
CCN1CCN(c2cc(C(C)C)nc3c(-c4ccccc4)c(C)nn23)CC1,-0.5,27.6,24.6,i,8.0,nt
COc1ccc(-c2nnc(SC(C)C(=O)Nc3cccc(Cl)c3)o2)cc1 (stereo unspecified),29.5,6.0,25.2,1.6,37.3,nt
COc1cccc(N2CC(C(=O)Nc3nnc(SCCN4CCOCC4)s3)CC2=O)c1 (stereo unspecified),-1.1,7.6,4.6,5.7,-6.2,nt
O=S(=O)(Nc1ccc2c(c1)oc1ccccc12)N1CCCC1,22.0,39.3,11.5,11.1,47.5*,27.4
CCOC(=O)[C@@H]1[C@H]2COc3cc(OC)ccc3[C@@H]2N2C(=O)N(c3ccc(C(F)(F)F)cc3)C(=O)[C@@]12C,25.4,18.9,11.8,10.2,11.7,nt
COC(=O)c1cccc(Nc2cc(C)nc(-c3ccccc3O)n2)c1,35.3,37.6,12.5,23.8,61.9*,35.0*
